RAD52 inh: RAD52 DNA annealing inhibitors, primary screen, biochemical, FRET, single point, set 2. recombinant RAD52 DNA annealing, FRET fluorescence. inhibition, % at 18.7 µM. 360,000 compounds, 0.46% hits;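 active means every replicate showing at least 50% inhibition; inconclusive means mean inhibition at least 50% but not in every replicate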
Target sequence (P43351 whole entry, looked up): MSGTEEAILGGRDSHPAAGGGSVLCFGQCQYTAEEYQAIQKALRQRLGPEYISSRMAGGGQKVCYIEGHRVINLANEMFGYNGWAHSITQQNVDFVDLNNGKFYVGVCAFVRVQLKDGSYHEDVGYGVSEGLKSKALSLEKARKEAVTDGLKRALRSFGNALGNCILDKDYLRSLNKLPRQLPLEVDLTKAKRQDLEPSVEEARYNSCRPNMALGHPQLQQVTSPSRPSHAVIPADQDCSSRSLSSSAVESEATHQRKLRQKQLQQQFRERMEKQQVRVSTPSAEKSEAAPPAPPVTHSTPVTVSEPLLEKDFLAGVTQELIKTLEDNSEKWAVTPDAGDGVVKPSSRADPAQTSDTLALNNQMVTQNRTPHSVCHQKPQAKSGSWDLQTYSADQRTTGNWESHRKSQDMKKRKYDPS
NSD2 inh: NSD2 histone methyltransferase inhibitors, primary screen, biochemical, AlphaScreen, single concentration, set 2; 310,000 compounds, 0.54% hits; inhibition, % at 12.5 µM; Histone-lysine N-methyltransferase NSD2 (Homo sapiens), O96028; AID 743445, 2014; NSD2 peptide methylation, 120 min; in the data active means inhibition above about 50%
RAD54 inh: inhibitors of human RAD54 branch migration, primary screen, biochemical, fluorescence, single point. DNA repair and recombination protein RAD54-like (Homo sapiens), Q92698. inhibition, % at 10.4 µM. 360,000 compounds, 0.14% hits. RAD54 Holliday junction branch migration, FAM/BHQ fluorescence;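 active means mean normalized replicate activity at least 40 and at least half of replicates scoring 40 or more; inconclusive means only one of the two criteria met; inactive means mean below 40 and under half of replicates reaching 40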;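 further: 0% = median of neutral control wells and 100% = median of positive control wells; inhibitors cause a drop in the FAM fluorescence signal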
CASP6 VEID inh: human caspase-6 inhibitors, primary screen, biochemical, VEID-R110 fluorescence, single point, set 2 | P55212 | purified caspase-6, Z-VEID-R110 cleavage fluorescence | inhibition, % at 12.5 µM | 350,000 compounds, 0.53% hits | AID 686996, 2013;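 active means mean inhibition across replicates at least about 35%, with every replicate also reaching that limit, limit read from the data; inconclusive means only one of the two criteria met; inactive means neither criterion met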;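 further: 0% = median of neutral control wells and 100% = no fluorescence left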
N-glyco inh: increase of ERlucT glycosylation luciferase signal, primary screen, N-linked glycosylation inhibitor project, D54 ERlucT cells, luminescence, set 2; D54 ERlucT glycosylation luciferase reporter, 24 h; percent of 100 nM tunicamycin response; reporter increase, % at 12.5 µM; 360,000 compounds, 0.23% hits; AID 588692, 2011;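 active means mean luciferase reporter signal, scaled so untreated is 0 and the glycosylation-blocking control 100, at or above a set limit in every replicate; inconclusive means mean reaches the limit but not every replicate does; inactive means mean below the limit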;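 further: luciferase carries N-glycosylation sites so blocking glycosylation raises the light; 0% = median of neutral control wells and 100% = median of 100 nM tunicamycin wells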
Rad54 DNA ctr: DNA binding of candidate compounds, dose response, artefact control for RAD54 inhibitor project, biochemical, fluorescence polarization, cherry-pick | shares compounds with RAD54 inh | Acridine orange-DNA displacement, 20 min | AC50, µM (top dose mostly 35 µM), for inactives: at the highest dose activity change, negative = DNA binding | 460 compounds, 8% hits | AID 651673, 2012;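 active means signal drop giving an AC50 within twice the top valid tested concentration of each sample, actives reach about 35 µM in these data; inactive means activity opposite to expected, plus the rest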;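 further: polarization loss reports compound binding to salmon sperm DNA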
* marks the source's active call; other numbers are inactive results; i = inactive; ? = inconclusive; · = not tested or not shown. Most compounds without a hit are left out; they make up all but 1.2% or so of the library.

SMILES	RAD52 inh	NSD2 inh	RAD54 inh	CASP6 VEID inh	N-glyco inh	Rad54 DNA ctr
O=C(N[C@H]1CC[C@@H](CCNC(=O)C2CC2)O[C@@H]1CO)c1ccccn1	-0.9	·	-0.1	-0.2	·	·
Cc1noc(C)c1S(=O)(=O)Nc1ccc2c(c1)C(=O)N([C@@H](C)CO)C[C@@H](C)[C@@H](CN(C)Cc1ccc(-c3ccccc3)cc1)O2	-9.8	·	·	-1.3	·	·
COc1ccc2[nH]c3c(=O)n(/N=C/[C@H]4C(C)C=C(C)CC4C)c(=O)[nH]c3c2c1 (stereo not given in full)	-22.2	·	-21.6	-2.6	0.0	·
CO[C@@H]1CN(C)C(=O)c2cc(NC(=O)C3CCOCC3)ccc2OC[C@@H](C)N(Cc2cccnc2)C[C@@H]1C	-2.0	·	0.6	·	·	·
CCOc1cc2nc(-c3ccc(OC)c(OC)c3)nc(NCCCN3CCOCC3)c2cc1OC	·	3.1	84.6*	·	-2.2	i
Cc1cccc(NS(=O)(=O)c2ccc(-c3ccc(=O)[nH]n3)o2)c1	-6.6	-0.1	-4.0	4.9	2.6	·
CN(C)CC(=O)N1[C@@H]2c3ccc(-c4ccccc4)c(=O)n3C[C@H]1[C@H](CO)[C@H]2C(=O)N1CCCCC1	1.3	·	10.4	0.1	·	·
c1ccc(CNc2nc(-c3cccnc3)nc3ccccc23)cc1	-22.3	-1.3	-2.4	0.3	2.3	·
OC[C@@H]1Nc2ccc(C#Cc3ccccc3)cc2[C@H]2[C@@H]1CCN2Cc1nccs1	·	·	4.6	·	·	·
CCN(CC)CCNC(=O)c1cc2cc3ccc(OC)cc3nc2o1	18.6	25.3	50.5*	-4.4	9.7	-24.0%
COc1cccc2cc(C(=O)NCc3ccc(Cl)cc3)c(=O)oc12	-1.6	3.2	-6.1	1.2	0.7	·
O=C(COC(=O)c1ccc([N+](=O)[O-])o1)Nc1ccc(N2CCOCC2)cc1	-8.0	2.3	1.8	33.8	2.5	·
O=C1C=C(N2CCOCC2)c2cccc3cccc1c23	i	·	1.0	-8.2	3.8	·
Cc1ccc(-c2nc(N3CCN(C)CC3)c3ccccc3n2)cc1	4.7	6.3	57.2*	-7.6	4.6	-14.9%
CC(C)(C)NC(=O)CN(Cc1ccc2c(c1)OCO2)C(=O)CNS(=O)(=O)c1ccc(F)cc1	6.1	45.3	9.6	·	0.8	·
Cc1ccc(S(=O)(=O)N2C[C@@H]3N[C@H](C2)C3c2ccc(-c3ccncc3)cc2)cc1 (stereo not given in full)	36.5	·	·	1.4	·	·
CCCCN(C)CCNC(=O)c1cc2c(-c3cccc(OC)c3)nn(C)c2s1	65.2*	8.5	72.5*	-10.3	-1.3	-15.8%
C[C@@H]1CCCCO[C@@H](CN(C)CC2CC2)[C@H](C)CN([C@H](C)CO)C(=O)c2cc(NC(=O)CCC(F)(F)F)ccc2O1	14.8	·	·	2.2	·	·
O=C1c2cccc3cccc(c23)C(=O)N1CCCn1ccnc1	32.8	·	51.4*	-0.5	4.8	-13.8%
C[C@@H]1CN([C@@H](C)CO)C(=O)c2cc(/C=C/c3ccccc3)cnc2O[C@H]1CN(C)C(=O)c1ccc(F)cc1	27.2	·	6.7	-2.6	·	·
CCN1CCCC1CNC(=O)c1cc2c(-c3cccc(OC)c3)nn(C)c2s1 (stereo not given)	·	-1.9	50.4*	·	1.2	-8.7%
COc1cc2[nH]c3c(=O)n(CCN(C(C)C)C(C)C)cnc3c2cc1OC	·	-5.6	?	·	3.2	6.8%
O=C(Nc1ccc(C2=NCCN2)cc1)c1ccc(C(=O)Nc2ccc(C3=NCCN3)cc2)c(Cl)c1	72.6*	5.8	?	-117.5	1.4	-6.4%
O=c1c2ccccc2nc2n1CCC2	·	3.2	·	·	0.9	·
CCCCN(C)CCNC(=O)c1cc2cc3ccc(OC)cc3nc2o1	7.4	6.6	53.1*	-6.1	3.9	-19.8%
O=C(C[C@@H]1C[C@H]2c3cc(NC(=O)NC4CCCC4)ccc3O[C@H]2[C@@H](CO)O1)NCC1CC1	-8.4	·	5.7	-1.7	·	·

Screens deposited in PubChem BioAssay by Broad Institute.
